According to PubChem BioAssay (EPA / NIEHS):
Where “and” joins values, the source holds several entries; their conditions need not be identical. Equal entries are not always repeated. More than one record can exist for a structure, and the calls need not agree. Calls of active or inactive are those of the source. The calls were made as follows: active = hit-call score of the fitted dose curve at least 0.9, where 1 is the maximum; inactive = score below 0.9.

Legend:
[1] = read-out: Matrix Metallopeptidase 1 (MMP1), MMP1 (gene 4312); test: BSK_BE3C_MMP1: BioMAP Diversity Plus: BE3C Assay for Matrix Metallopeptidase 1 (MMP1) Biomarker Activity (AID 2283024); conditions: primary human bronchial epithelial cells; actives raise or lower the signal
In short: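 Primary human bronchial epithelial cells were dosed with test chemicals, and MMP1 levels were measured by ELISA 24 h later. Data were fitted bidirectionally against DMSO as the negative control and activity baseline.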

[2] = BSK_3C_Vis: BioMAP Diversity Plus: 3C Assay for Morphology Visualization (AID 2283025); conditions: primary human endothelial cells (HUVEC);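 also: fitted both ways so gain or loss versus DMSO counts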
In short: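 Human umbilical vein endothelial cells in the 3C system were imaged by light microscopy 24 h after chemical dosing to record cell morphology. Activity was fitted bidirectionally against DMSO as negative control and baseline; the endpoint serves as a background control.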

[3] = read-out: Pselectin, SELP (gene 6403); test: BSK_4H_Pselectin: BioMAP Diversity Plus: 4H Assay for Pselectin Biomarker Activity (AID 2283026); conditions: primary human endothelial cells (HUVEC); actives raise or lower the signal
In short: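 Primary human umbilical vein endothelial cells were exposed to test chemical for 24 h, then cell-surface P-selectin was quantified by ELISA. Activity was fitted bidirectionally against DMSO as negative control and baseline.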

[4] = BSK_4H_SRB: Viability Assessment in the BioMAP Diversity Plus: 4H Assay (AID 2283027); conditions: primary human endothelial cells (HUVEC);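 also: cells exposed to compound for 24 h before staining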;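 as to AC50: curves fitted both ways versus DMSO so AC50 may be loss or gain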
In short: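 Human umbilical vein endothelial cells, 24 h after chemical dosing; total protein measured by 0.1% sulforhodamine B staining after 10% TCA fixation, read at 560 nm. Bidirectional fitting against DMSO.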

[5] = BSK_BE3C_SRB: Viability Assessment in the BioMAP Diversity Plus: BE3C Assay (AID 2283028); conditions: primary human bronchial epithelial cells;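 as to AC50: fitted both ways so AC50 may mark signal gain or loss versus DMSO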
In short: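 Human primary bronchial epithelial cells were exposed to test chemicals for 24 h. Total protein in parallel cultures was then measured by staining with 0.1% sulforhodamine B after 10% TCA fixation, with absorbance read at 560 nm. Activity was fitted bidirectionally against DMSO.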

[6] = read-out: Thrombomodulin, THBD (gene 7056); test: BSK_3C_Thrombomodulin: BioMAP Diversity Plus: 3C Assay for Thrombomodulin Biomarker Activity (AID 2283029); conditions: primary human endothelial cells (HUVEC); actives raise or lower the signal
In short: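 Primary human umbilical vein endothelial cells (3C system) were exposed to chemical for 24 h, then thrombomodulin levels were measured by ELISA. Activity was fitted bidirectionally against the DMSO negative control as baseline.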

[7] = read-out: Urokinase-type plasminogen activator receptor (uPAR), PLAUR (gene 5329); test: BSK_4H_uPAR: BioMAP Diversity Plus: 4H Assay for Urokinase-type plasminogen activator receptor (uPAR) Biomarker Activity (AID 2283030); conditions: primary human endothelial cells (HUVEC); actives raise or lower the signal
In short: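 Primary human umbilical vein endothelial cells were exposed to chemical for 24 h before cell-surface uPAR was quantified by ELISA. Activity was fitted bidirectionally against the DMSO negative control baseline.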

[8] = read-out: Vascular endothelial growth factor receptor 2 (Homo sapiens) (UniProt P35968); test: BSK_4H_VEGFRII: BioMAP Diversity Plus: 4H Assay for Vascular endothelial growth factor receptor 2 (VEGFR2) Biomarker Activity (AID 2283031); conditions: primary human endothelial cells (HUVEC); actives raise or lower the signal;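 as to AC50: cell-surface VEGFR2 protein level quantified by ELISA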
In short: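 Primary human umbilical vein endothelial cells in the BioMAP 4H system were dosed with test chemical, and 24 h later VEGFRII was measured by ELISA. Activity was fitted bidirectionally against DMSO as negative control and baseline.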

[9] = read-out: Human Leukocyte Antigen - DR isotype (HLADR), HLA-DRA (gene 3122); test: BSK_BE3C_HLADR: BioMAP Diversity Plus: BE3C Assay for Human Leukocyte Antigen - DR isotype (HLADR) Biomarker Activity (AID 2283032); conditions: primary human bronchial epithelial cells; actives raise or lower the signal
In short: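 Human primary bronchial epithelial cells in the BE3C system were exposed to chemicals for 24 h, after which HLA-DR levels were quantified by ELISA. Activity was fitted bidirectionally, gain or loss of signal, against DMSO as negative control and baseline.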

[10] = read-out: Vascular cell adhesion molecule 1 (VCAM1), VCAM1 (gene 7412); test: BSK_4H_VCAM1: BioMAP Diversity Plus: 4H Assay for Vascular cell adhesion molecule 1 (VCAM1) Biomarker Activity (AID 2283033); conditions: primary human endothelial cells (HUVEC); actives raise or lower the signal
In short: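 Primary human umbilical vein endothelial cells were exposed to chemicals for 24 h, after which VCAM-1 was quantified by ELISA. Responses were fitted bidirectionally against DMSO as negative control and activity baseline.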

Measured: AC50

CCOP(=S)(OCC)SCS(=O)(=O)CC
inactive: [1] | [2] | [3] | [4] | [5] | [6] | [7] | [8] | [9] | [10]

O=c1ssc(Cl)c1Cl
inactive: [6] | [8]
active: [1] 9.81 µM | [2] 4.24 µM | [3] 4.74 µM | [4] 5.42 µM | [5] 5.34 µM | [7] 7.3 µM | [9] 8.51 µM | [10] 3.91 µM

CC(Cl)CN(C)C (stereo unspecified)
inactive: [1] | [2] | [3] | [4] | [5] | [6] | [7] | [8] | [9] | [10]

CCOS(=O)(=O)OCC
inactive: [1] | [2] | [3] | [4] | [5] | [6] | [7] | [8] | [9] | [10]

O=C(O)C(F)(OC(F)(F)C(F)(F)C(F)(F)F)C(F)(F)F (stereo unspecified)
active: [1] 10.7 µM
inactive: [1] | [3] | [5] | [6] | [7] | [8] | [9] | [10]

CCNc1nc(Cl)nc(NC(C)(C)C)n1
inactive: [1] | [2] | [3] | [4] | [5] | [6] | [7] | [8] | [9] | [10]

CCN(CC)c1ccccc1
inactive: [1] | [2] | [3] | [4] | [5] | [6] | [7] | [8] | [9] | [10]

CCCCN(CCCC)N=O
inactive: [1] | [2] | [3] | [4] | [5] | [6] | [7] | [8] | [9] | [10]

OCC(F)(F)OC(F)(F)C(F)(F)OC(F)(F)C(F)(F)OC(F)(F)CO
inactive: [1] | [3] | [5] | [6] | [7] | [8] | [10]
active: [1] 39.8 µM | [9] 45.5 µM and 30 µM

Nc1ccc2ccccc2c1
active: [1] 2.92 µM
inactive: [2] | [3] | [4] | [5] | [6] | [7] | [8] | [9] | [10]

CSC(C)(C)C=NO
inactive: [1] | [2] | [3] | [4] | [5] | [6] | [7] | [8] | [9] | [10]

Cc1ccc([N+](=O)[O-])cc1C
inactive: [1] | [2] | [3] | [4] | [5] | [6] | [7] | [8] | [9] | [10]

c1ccc2c(c1)Nc1ccccc1S2
inactive: [1] | [2] | [3] | [4] | [5] | [6] | [7] | [8] | [9] | [10]

CC(Cl)(Cl)C(=O)O
inactive: [1] | [2] | [3] | [4] | [5] | [6] | [7] | [8] | [9] | [10]

FC(F)(F)C(F)(C(F)(F)F)C(F)(F)C(F)(F)CC1CO1 (stereo unspecified)
inactive: [1] | [3] | [5] | [6] | [7] | [9] | [10]
active: [1] 2.33 µM

N#Cc1cc([N+](=O)[O-])ccc1N
inactive: [1] | [2] | [3] | [4] | [5] | [6] | [7] | [8] | [9] | [10]

CC(C)(C)c1ccc(O)cc1
inactive: [1] | [2] | [3] | [4] | [5] | [6] | [7] | [8] | [9] | [10]

O=S1(=O)OCC2C(CO1)C1(Cl)C(Cl)=C(Cl)C2(Cl)C1(Cl)Cl (stereo unspecified)
inactive: [1] | [2] | [5] | [6] | [8] | [9]
active: [3] 12.2 µM | [4] 12.3 µM | [7] 9.1 µM | [10] 20 µM

CCCCc1ccccc1
inactive: [1] | [2] | [3] | [4] | [5] | [6] | [7] | [8] | [9] | [10]

c1nc[nH]n1
inactive: [1] | [2] | [3] | [4] | [5] | [6] | [7] | [8] | [9] | [10]

Cc1ccc(O)cc1C
inactive: [1] | [2] | [3] | [4] | [5] | [6] | [7] | [8] | [9] | [10]

O=[N+]([O-])c1ccccc1
inactive: [1] | [2] | [3] | [4] | [5] | [6] | [7] | [9] | [10]

ClC(Cl)c1ccccc1
inactive: [1] | [2] | [3] | [4] | [5] | [6] | [7] | [8] | [9] | [10]

CC(C)Nc1ccc(Nc2ccccc2)cc1
inactive: [1] | [6]
active: [2] 9.94 µM | [3] 7.42 µM | [4] 9.88 µM | [5] 33.2 µM | [7] 14.4 µM | [8] 8.12 µM | [9] 9.07 µM | [10] 10.1 µM

CCOc1ccc(C(C)(C)COCc2cccc(Oc3ccccc3)c2)cc1
inactive: [1] | [2] | [3] | [4] | [5] | [6] | [7] | [8] | [9] | [10]

CCOP(=S)(Oc1ccc([N+](=O)[O-])cc1)c1ccccc1 (stereo unspecified)
inactive: [1] | [2] | [3] | [4] | [5] | [6] | [7] | [8] | [9]
active: [10] 8.86 µM

CCOP(=S)(OCC)SCSc1ccc(Cl)cc1
inactive: [1] | [2] | [4] | [5] | [6] | [7] | [8] | [9]
active: [3] 12.6 µM | [10] 6.58 µM

COCCOCCO
inactive: [1] | [2] | [3] | [5] | [6] | [7] | [8] | [9] | [10]

CCC1(c2ccccc2)C(=O)N=C(O)NC1=O (stereo unspecified)
inactive: [1] | [2] | [3] | [5] | [6] | [7] | [9] | [10]

CCCCOCCOP(=O)(OCCOCCCC)OCCOCCCC
active: [2] 37.5 µM
inactive: [1] | [3] | [4] | [5] | [6] | [7] | [9] | [10]

ClC(Cl)=C(c1ccc(Cl)cc1)c1ccccc1Cl
inactive: [1] | [6]
active: [2] 14.4 µM | [3] 10.6 µM | [5] 10.5 µM | [7] 11.7 µM | [8] 5.35 µM | [9] 20 µM | [10] 11.8 µM

CC(C)(C)OOC(C)(C)C
inactive: [1] | [2] | [3] | [5] | [6] | [7] | [9] | [10]

OCC1CO1 (stereo unspecified)
inactive: [1] | [2] | [3] | [4] | [5] | [6] | [7] | [9] | [10]

COP(=O)(O)OC
inactive: [1] | [2] | [3] | [5] | [6] | [7] | [9] | [10]

CCCCC(CC)COC(=O)c1c(Br)c(Br)c(Br)c(Br)c1C(=O)OCC(CC)CCCC (stereo unspecified)
inactive: [1] | [2] | [3] | [5] | [6] | [7] | [8] | [9] | [10]

Nc1cc2c3c(c1)C(c1ccccc1)=N[C@@H](NC(=O)c1cccnc1)C(=O)N3CC2
inactive: [1] | [2] | [3] | [5] | [6] | [7] | [8] | [9] | [10]

C=CC(=O)OCC(CC)(COC(=O)C=C)COC(=O)C=C
inactive: [6]
active: [1] 11.4 µM | [2] 2.98 µM | [3] 2.25 µM | [4] 4.07 µM | [5] 20 µM | [7] 4.07 µM | [9] 3.18 µM | [10] 2.45 µM

N#Cc1c(-c2ccc(Cl)cc2)[nH]c(C(F)(F)F)c1Br
active: [2] 7.8 µM | [3] 0.117 µM | [4] 0.0374 µM | [6] 5.07 µM | [7] 0.13 µM | [9] 4.08 µM | [10] 1.69 µM
inactive: [1] | [5]
